Experimental data taken from PubChem BioAssay AID492952 (Southern Research Specialized Biocontainment Screening …, 2010).
Among all 2,300 compounds or so, about 1,500 (65%) were called active. No rule for the calls is given here. So high a share suggests a set chosen from earlier hits. This is one part of the list. Measured potencies and affinities stand elsewhere.

Assay: replicating M. tuberculosis growth inhibition, dose response, non-replicating M. tuberculosis project, H37Rv (AID 492952);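 also: Mycobacterium tuberculosis grown in culture; growth inhibition read after a week of incubation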
Settings: series mostly up to 50 µM

Row | Structure (SMILES) | outcome
1 | CC1CC(C)CN(CCOCCSc2ccc(Cl)cc2)C1 (stereo not drawn) | inactive
2 | Clc1ccc(CN2C3=NCCCN3c3ccccc32)cc1 | inactive
3 | COc1ccc(C(=O)CCS(=O)(=O)c2ccc(C)cc2)cc1OC | inactive
4 | O=C1CC(=O)CC(c2ccccc2)C1 | inactive
5 | O=C(NCc1nnc(SC/C=C/c2ccccc2)o1)c1ccco1 | inactive
6 | CCN1CCC(=NNC(=O)c2ccco2)CC1 | inactive
7 | Cc1occc1C(=O)N/N=C/C(Br)=C\c1ccccc1 | inactive
8 | O=C(Nc1nnc(COc2ccc(Cl)cc2)s1)c1ccco1 | inactive
9 | CC1=NN(C(=O)CCCc2ccccc2)C(O)(C(F)(F)F)C1 (stereo not drawn) | inactive
10 | Cc1cc(C)cc(OC(=O)c2cccnc2)c1 | inactive
11 | Cc1n[nH]c(C)c1CCNC(=O)C1CCC(=O)N(Cc2ccccc2F)C1 (stereo not drawn) | inactive
12 | COc1ccc2c3c(cccc13)OCC2=O | inactive
13 | O=C1/C(=C/c2cccs2)COc2ccccc21 | inactive
14 | S=C1NC2(CCCC2)N=C1c1ccccc1 | inactive
15 | CCOc1ccc(C(=O)N/N=C(/C)C2C(=O)c3ccccc3C2=O)cc1 | inactive
16 | CCOC(=O)Nc1cccc(OCC(=O)Nc2ccc(OC)cc2OC)c1 | inactive
17 | NC(=O)COc1ccc2cc(-c3ccc(F)cc3)c(=O)oc2c1 | inactive
18 | CCOc1c(OC(C)=O)ccc(/C=C2\N=C(SCC)SC2=O)c1[N+](=O)[O-] | inactive
19 | COc1ccc(-c2nnc(SCC(C)C)o2)cc1 | inactive
20 | O=[N+]([O-])c1ccc(CSc2nnc(-c3cccnc3)o2)cc1 | inactive
21 | Brc1ccc(CSc2nnc(-c3ccco3)o2)cc1 | inactive
22 | Cc1ccc(CSc2nnc(-c3cccnc3)o2)cc1 | inactive
23 | O=C1CC(N2CCC(C(=O)N3CCCCC3)CC2)C(=O)N1 (stereo not drawn) | inactive
24 | C#CCSc1nnc(-c2ccc(O)cc2)o1 | inactive
25 | CC(C)c1ccc(OCC(=O)NCc2ccccc2)cc1 | inactive

Row | Structure (SMILES) | outcome
26 | O=C(NCc1ccc(F)cc1)c1cnccn1 | inactive
27 | Cc1cc(Br)ccc1OCCCCN1CCCCC1 | inactive
28 | COc1ccc(Cc2nnc(-c3ccccc3)o2)cc1 | inactive
29 | O=C(c1ccc(-c2ccc([N+](=O)[O-])cc2)o1)N1CCN(S(=O)(=O)c2cccs2)CC1 | inactive
30 | Cc1ccc2[nH]c3c(c2c1)CCCC3NCCO (stereo not drawn) | inactive
31 | COCCCn1c(=NC(=O)c2ccccc2)c(C#N)cc2c(=O)n3cccc(C)c3nc21 | inactive
32 | Cc1cc(Cl)ccc1NNC(=O)c1c(C)noc1C | inactive
33 | CCOC(=O)c1sc(NC(=O)CCN2CCOCC2)c(C(=O)OCC)c1C | inactive
34 | CCOC(=O)c1ccsc1NC(=O)CCS(=O)(=O)c1ccccc1 | inactive
35 | Cc1ccc(Sc2ncccc2N)cc1 | inactive
36 | Nc1ccc(Nc2ccccc2)cc1 | inactive
37 | CC1(C)CC(=O)C=C(Nc2ccccc2N)C1 | inactive
38 | CN(C)/C=C1/C(=O)N(c2ccc([N+](=O)[O-])cc2)N=C1c1ccccc1 | inactive
39 | Cc1cc2cc(CNC(=O)C3CCCC3)ccc2n1C | inactive
40 | S=C(Nc1ccc2c(c1)OCO2)Nc1ccc2c(c1)OCO2 | inactive
41 | CC1(C)Oc2ccc(NC(=O)C3COc4ccccc4O3)cc2O1 (stereo not drawn) | inactive
42 | O=C(c1ccccc1)n1c(=O)c(F)cn(COCCBr)c1=O | inactive
43 | O=C(CCc1ccccc1F)N1CCN(c2ccccc2)CC1 | inactive
44 | COc1ccc([N+](=O)[O-])c(S(=O)(=O)c2ccc(Cl)cc2)n1 | inactive
45 | CCOC(=O)N1CCC(NS(=O)(=O)c2cc3c(cc2Cl)NC(=O)CO3)CC1 | inactive
46 | O=C(Cc1ccccc1)Nc1ccc(C(=O)NCC2COc3ccccc3O2)cc1 (stereo not drawn) | inactive
47 | O=C(Nc1sc2c(c1C(=O)O)CCCC2)c1ccc(F)cc1 | inactive
48 | O=C(Nc1ncc2c(n1)-c1ccccc1OC2)c1ccc(F)cc1 | inactive
49 | O=C(CCc1ccccc1)N/N=C/c1cc(Br)ccc1O | inactive
50 | COc1ccc(N/N=C/c2c(C(=O)O)ccc3ccccc23)cc1 | inactive

Row | Structure (SMILES) | outcome
51 | O=C(Nc1nccs1)c1ccc(Br)cc1 | inactive
52 | CC(C)c1nnc(NC(=O)c2sc3ccccc3c2Cl)s1 | inactive
53 | C=C1Cn2c(nnc2-c2ccc(Cl)cc2)S1 | inactive
54 | COc1ccc(N=N/C(=C\O)C(=O)c2ccco2)cc1 | inactive
55 | Clc1ccc(Cc2nnc(-c3cccs3)o2)cc1 | inactive
56 | COCc1[nH]nc2c1C(c1sccc1C)C(C#N)=C(N)O2 (stereo not drawn) | inactive
57 | O=C(NCc1ccccc1)c1cc2ccccc2oc1=O | inactive
58 | O=C(COC(=O)c1cc2ccccc2oc1=O)Nc1ccc(F)cc1F | inactive
59 | Cc1cccc(NC(=O)COC(=O)c2cc3ccccc3oc2=O)c1 | inactive
60 | Cc1cccc(NC(=O)c2cc3ccccc3oc2=O)c1 | inactive
61 | NNC(=O)CNC(=O)C12CC3CC(CC(C3)C1)C2 | inactive
62 | COc1ccc(OC(=O)C(C)N2C(=O)c3ccccc3C2=O)cc1 (stereo not drawn) | inactive
63 | COc1ccc2c(c1)C(=C(C#N)C#N)C(=O)N2CCc1ccccc1 | inactive
64 | CCN1/C(=C(\O)c2ccccc2)C(=O)c2ccccc2S1(=O)=O | inactive
65 | Cc1cccc2nc(CSc3nc4cc([N+](=O)[O-])ccc4s3)cn12 | inactive
66 | CC(C)CN1C(=O)CC(Sc2ccccc2C(=O)O)C1=O (stereo not drawn) | inactive
67 | COc1ccc(CCCC(=O)NCc2ccccc2)cc1C | inactive
68 | COc1cc(CNC2CCCC2)cc(Cl)c1OCc1ccc(F)cc1 | inactive
69 | NC(=O)C1(N2CCCCC2)CCN(C2CC(=O)N(CCc3ccccc3)C2=O)CC1 (stereo not drawn) | inactive
70 | O=C(NCc1ccco1)c1nc2ccccc2s1 | inactive
71 | CCCCCCOc1ccc(C(=O)O)cc1C#N | inactive
72 | CC(C)(C)CC(=O)NC(=S)NCc1ccco1 | inactive
73 | COc1ccc(S(=O)(=O)N(C(C)=O)c2ccc(OC(C)=O)c3ccccc23)cc1[N+](=O)[O-] | inactive
74 | Cc1nc2scc(-c3ccccc3)c2c(=O)o1 | inactive
75 | CCOC(=O)c1ccc(NC(=O)CCSCCc2ccccn2)cc1 | inactive

Row | Structure (SMILES) | outcome
76 | CCOC(=O)c1ccc(NC(=O)NS(=O)(=O)c2ccc(C)cc2)cc1 | inactive
77 | Cc1ccc(CCC(=O)Nc2ccc([N+](=O)[O-])cc2)o1 | inactive
78 | O=C(NNc1ccc([N+](=O)[O-])cc1)C1CC2CCCC(C1)C2=O (stereo not drawn) | inactive
79 | CC(NC(=O)c1cccc(F)c1)C1CC2CCC1C2 (stereo not drawn) | inactive
80 | O=C(N/N=C/C=C/c1ccccc1)c1cccs1 | inactive
81 | O=C(Nc1cccnc1)c1cc(Cl)ccc1Cl | inactive
82 | Cn1c(-c2cccc([N+](=O)[O-])c2)cnc1NCc1cccc(F)c1 | inactive
83 | Cc1ccccc1C1=N/C(=C/c2cccnc2)C(=O)O1 | inactive
84 | O=C1OC(/C=C/c2ccccc2)=NC/1=C\c1cccnc1 | inactive
85 | Cc1cc(OCCCn2ccnc2)ccc1C(C)C | inactive
86 | O=C(COc1ccc2ccccc2c1Br)N1CCCC1 | inactive
87 | Cc1ccc(C(=O)COC(=O)CCc2ccc(S(=O)(=O)N3CCCCC3)cc2)cc1 | inactive
88 | O=S(=O)(c1ccc(Cl)c2ccccc12)N1CCCC1 | inactive
89 | COc1cc(NC(=O)N2CCOCC2)cc(OC)c1 | inactive
90 | O=C(COc1c(Br)cc(Br)c2cccnc12)N1CCCCC1 | inactive
91 | CCOC(=O)C1CCCN(Cc2nc(Cc3ccccc3Cl)no2)C1 (stereo not drawn) | inactive
92 | Cc1cc(C)nc(SC2CC(=O)N(c3ccc(C)c(C)c3)C2=O)n1 (stereo not drawn) | inactive
93 | CC(=O)Nc1ccc(NC(=O)[C@@H]2CCCC[C@@H]2C(=O)O)cc1 | inactive
94 | Cc1nc(C(=O)Nc2ccccc2)sc1C(=O)Nc1ccccc1 | inactive
95 | NC(=O)N/N=C\c1cc(Br)ccc1O | inactive
96 | NC(N)=N/N=C/c1cc([N+](=O)[O-])ccc1O | inactive
97 | O=C1N=c2ccccc2=C1c1c(O)n(-c2cccc(F)c2)[nH]c1=O | inactive
98 | N/C(=N\OC(=O)c1cccc2ccccc12)c1cccnc1 | inactive
99 | O=C(Cc1c(F)cccc1Cl)Nc1ncc([N+](=O)[O-])s1 | inactive
100 | N/C(=N\OC(=O)c1cccc(Br)c1)c1ccc([N+](=O)[O-])cc1 | inactive

Row | Structure (SMILES) | outcome
101 | Cc1ccc(C(=O)O/N=C(\N)c2cccc([N+](=O)[O-])c2)cc1 | inactive
102 | O=C(COc1ccccc1)Nc1ccc(F)cc1 | inactive
103 | CCCNC(=O)NC(=O)COc1ccc2oc3ccccc3c2c1 | inactive
104 | N#CC1=C(N)Oc2c(ccc3cccnc23)C1c1ccccc1 (stereo not drawn) | inactive
105 | O=C(NCCc1cccc(Cl)c1)c1cc2ccccc2oc1=O | inactive
106 | COCCCC1CCN(Cc2nc(-c3ccccc3)no2)CC1 | inactive
107 | CC(C)(C)OC(=O)NCCC(=O)Oc1ccc2ccc(=O)oc2c1 | inactive
108 | O=C(NC(=S)Nc1ccc(F)cc1)C1CCCCC1 | inactive
109 | O=C(N/N=C/c1cccc([N+](=O)[O-])c1O)c1cccs1 | inactive
110 | O=C(O)c1ccccc1-c1ccccc1C(=O)Nc1nc2ccccc2s1 | inactive
111 | O=C(O)c1ccccc1C(=O)NNc1ccc(Cl)cc1 | inactive
112 | O=C(NCCN1C(=O)S/C(=C\c2ccccc2F)C1=O)C1CCN(S(=O)(=O)c2cccs2)CC1 | inactive
113 | O=S(=O)(Nc1ccc(O)c2ccccc12)c1ccc(F)cc1 | inactive
114 | O=c1cc(-c2ccccc2Cl)oc2c([N+](=O)[O-])c(O)cc(O)c12 | inactive
115 | Cc1ccc(-c2nnc(Cc3ccc([N+](=O)[O-])cc3)o2)cc1 | inactive
116 | CCC1CCC(c2nnc(-c3ccc([N+](=O)[O-])cc3)o2)CC1 (stereo not drawn) | inactive
117 | COc1ccc(Cc2nnc(SCc3ccc([N+](=O)[O-])cc3)o2)cc1 | inactive
118 | Cc1nc(Cl)nc(N(C)c2ccccc2)c1[N+](=O)[O-] | inactive
119 | O=C1CCCCC1Sc1nnc(-c2ccc3c(c2)OCO3)o1 (stereo not drawn) | inactive
120 | C(=C\c1ccccc1)/CSc1nc2ncccc2[nH]1 | inactive
121 | O=C(CCSc1ccccc1)N1CCCC1 | inactive
122 | CCS(=O)(=O)c1ncc(Cl)c(C(=O)Nc2ccc(S(=O)(=O)N3CCC(C)CC3)cc2)n1 | inactive
123 | CCCC(O)(CCC)C(=O)NNc1ccc(C)cc1 | inactive
